Source: PubChem (Broad Institute)
MITF TRPM1 HTS: MITF TRPM1 promoter activation in melanoma cells; SK-MEL-5 TRPM1-promoter luciferase, 24 h; % of positive control, neutral wells = 0; activation, % at 12.5 µM; 300,000 tested, 0.75% active; AID 588334;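 active = mean activation of at least 80% with every replicate also reaching 80%; inconclusive = mean reaches 80% but some replicate falls short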
EBV LMP1 NFkB: reduces LMP1-driven NF-kappaB luciferase signal; 350,000 tested, 0.69% active; inhibition, % at 12.5 µM; LMP1-induced NF-kappaB luciferase reporter cells, luminescence; AID 504558; in the data active = inhibition above about 41%; inconclusive = no clear call, values can overlap the other calls
esBAF inh: inhibitors of esBAF chromatin remodeling in mouse ES cells | AID 602393 | reporter increase, % at 12.5 µM | Bmi1-luciferase knock-in reporter, 24 h; 100% = twice the neutral-well signal | 350,000 tested, 2% active; in the data active = activation above about 40%; inconclusive = no clear call, values can overlap the other calls;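 note: a rise in the Bmi1 reporter signal indicates esBAF inhibition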
TRPM1 prom inh: reduces MITF-dependent TRPM1 promoter luciferase signal. 330,000 tested, 0.83% active. inhibition, % at 12.5 µM. SK-MEL-5 TRPM1 promoter luciferase, 24 h. AID 488899;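 active = mean inhibition across replicates of 60% or more, whatever share of single replicates reaches that level; inconclusive = some that reach 60%, reason not given; inactive = mean inhibition across replicates below 60%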
C2C12 statin: protects C2C12 myotubes from simvastatin toxicity; ATP luminescence, 48 h; scaled: DMSO 0, geranylgeraniol control 100; rescue of ATP level, % at 7.49 µM; 330,000 tested, 0.78% active; AID 602340;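 active = mean ATP rescue above about 67%, or every replicate alone reaching that limit, limit read from the data, passing the limit was not always enough; inconclusive = no clear call, values can overlap the other calls; inactive = mean under the limit and some replicate under it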;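 note: myotubes were challenged with 10 µM simvastatin during compound exposure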
Wnt act: activators of Wnt/beta-catenin signaling; activation, % at 9.35 µM; 300,000 tested, 1.2% active; Wnt/beta-catenin reporter cell assay, activator, plate reader; in the data active = activation above about 30%, passing the limit was not always enough; inconclusive = no clear call, values can overlap the other calls
Large screens that a line does not name were inactive. Compounds with a hit are over-represented: about 4% of the library has one in this group of screens.

CN1C(=O)/C(=C/C=C/c2ccco2)C(=O)NC1=S	none (no result: esBAF inh, C2C12 statin)
COC(=O)C(O)(c1ccc(NC(=O)c2cccs2)c(C)c1)C(F)(F)F (stereo not given)	none
COC(=O)C1=C(c2ccc(F)cc2OCc2ccccc2)C[C@@H]2CC[C@H]1N2C(=O)N1CCC(C)CC1	none (no result: Wnt act)
CN(C)c1ccc(/C=C/C=C2/C(=O)NC(=O)N(c3ccccc3)C2=O)cc1	TRPM1 prom inh 83 (no result: esBAF inh, C2C12 statin)
CN1CCN(c2nccc3c2ncn3C)CC1	C2C12 statin 101
Cc1ccc(C[n+]2c(-c3ccc(C)cc3)cc(-c3ccc(C)cc3)cc2-c2ccc(C)cc2)cc1	EBV LMP1 NFkB inconclusive, TRPM1 prom inh 96 (no result: Wnt act)
Cc1cc(C=C2C(=O)NC(=S)NC2=O)c(C)n1C1CCCC1	esBAF inh 48
COc1ccc(NC2=NC(C)(C)CS2)cc1	MITF TRPM1 HTS 95
C=C1C(=O)OC2C1CCC(C)C1(O)C=CC(=O)C21C (stereo not given)	TRPM1 prom inh 75
Cc1ccc(OCCOc2cccc(C=C3C(=O)NC(=O)NC3=O)c2)c(C)c1	EBV LMP1 NFkB 45 (no result: MITF TRPM1 HTS)
O=C(c1ccccc1)C(CN1CCCC1)c1ccccc1 (stereo not given)	EBV LMP1 NFkB 73 (no result: esBAF inh, TRPM1 prom inh, C2C12 statin, Wnt act)
C/C(=C\c1ccc(N(C)C)cc1)[N+](=O)[O-]	TRPM1 prom inh 80
CC1(CCCc2ccc(N(CCCl)CCCl)cc2)NC(=O)NC1=O (stereo not given)	EBV LMP1 NFkB 48 (no result: MITF TRPM1 HTS, TRPM1 prom inh)
C[N+]12CCC(CC1)C(C(O)(c1ccccc1)c1cccs1)C2 (stereo not given)	none (no result: Wnt act)
O=C(O)CCCOc1ccc(Cl)cc1Cl	EBV LMP1 NFkB 59
O=C1NC(=O)N(c2ccccc2)C(=O)/C1=C/C=C/c1ccco1	TRPM1 prom inh 95
C=CC(C)C(C(=O)c1ccccc1)N(C)C (stereo not given)	none (no result: esBAF inh, C2C12 statin)
C=Cn1ccnc1P(=S)(c1nccn1C=C)C1CCCCC1	none
O=C(COc1ccc(Cl)cc1Cl)N1CCN(C/C=C/c2ccccc2)CC1	none
COc1cc(Br)c(CNCCc2ccc3c(c2)OCO3)cc1OC	none
C=C1C(=O)O[C@H]2C[C@@H](C)[C@@H]3C=CC(=O)[C@@]3(C)C[C@H]12	none (no result: MITF TRPM1 HTS, EBV LMP1 NFkB, esBAF inh, TRPM1 prom inh, C2C12 statin)
CCc1ccc(N2C(=O)NC(=O)/C(=C\c3cccn3CCOc3ccc(C(C)C)cc3)C2=O)cc1	Wnt act 34 (no result: esBAF inh, C2C12 statin)
Cc1ccc(Cn2nc(C(=O)Nc3ccc(Br)cc3)cc2C)cc1	esBAF inh 59
CN(C)C(Cc1ccccc1)C(=O)c1c[nH]c2ccccc12 (stereo not given)	none
O=S(=O)(c1ccc(Cl)cc1)N1Cc2ccccc2-n2nncc2C1	none (no result: MITF TRPM1 HTS, TRPM1 prom inh)
Cc1cccc(N2C(=O)NC(=O)/C(=C\c3cccn3-c3ccc(Cl)cc3)C2=O)c1	TRPM1 prom inh inconclusive (no result: Wnt act)
COc1ccc(OC(=O)N(C)C[C@@H]2OCc3cnnn3CCCC(=O)N([C@@H](C)CO)C[C@H]2C)cc1	none (no result: MITF TRPM1 HTS, TRPM1 prom inh)
N#Cc1ccc(-c2ccc([C@@H]3[C@H]4CN(C(=O)Cc5ccccc5)CCCCN4[C@H]3CO)cc2)cc1	none (no result: MITF TRPM1 HTS, EBV LMP1 NFkB, TRPM1 prom inh, Wnt act)
O=c1c2ccccc2[nH]c(=S)n1-c1ccc2c(c1)OCCO2	Wnt act 37 (no result: MITF TRPM1 HTS, esBAF inh, C2C12 statin)
C/C=C1\NC(=O)[C@@H](NC(=O)[C@H](CCc2ccc(O)cc2)NC(=O)[C@H](C)NC(=O)[C@H](O)CO)[C@@H](C)OC(=O)[C@H](C(C)C)NC(=O)[C@H](Cc2ccc(O)cc2)N(C)C(=O)[C@H](Cc2ccccc2)N2C(=O)C(CC[C@H]2O)NC1=O (stereo not given in full)	none
Clc1ccc(C(c2ccc(Cl)cc2)n2cc[n+](CC(OCc3ccc(Cl)cc3Cl)c3ccc(Cl)cc3Cl)c2)cc1 (stereo not given)	TRPM1 prom inh 103
Cc1ccc(OCCn2cccc2/C=C2/C(=O)NC(=O)N(Cc3ccco3)C2=O)cc1	none (no result: esBAF inh, C2C12 statin)
CN1C(=O)CCC2(C)C1=CCC1C2CCC2(C)C1CCC2(C)O (stereo not given)	none (no result: esBAF inh)
Cc1ccc(-n2c(=S)[nH]c3ccccc3c2=O)cc1F	esBAF inh 61 (no result: MITF TRPM1 HTS, TRPM1 prom inh)
O=C1CC2OCC=C3CN4CCC56c7cc([N+](=O)[O-])ccc7N1C5C2C3CC46 (stereo not given)	none
Nc1ccccc1N=Cc1c(O)n(CCC2=CCCCC2)c(=O)[nH]c1=O	none (no result: MITF TRPM1 HTS, Wnt act)
COc1ccc(NC2=NCC(C)S2)cc1 (stereo not given)	none (no result: C2C12 statin)
Cc1ccc(N2C(=O)NC(=O)/C(=C\C=C\c3ccco3)C2=O)cc1C	TRPM1 prom inh 90 (no result: esBAF inh, C2C12 statin)
CC(=O)O[C@H]1C[C@@H]2OC3C=C(C)CCC3(C)[C@@]1(C)[C@@]21CO1 (stereo not given in full)	EBV LMP1 NFkB 91, TRPM1 prom inh 66 (no result: MITF TRPM1 HTS, esBAF inh, C2C12 statin)
CCN(CC)c1ccc(CN(C)CCc2ccc(OC)c(OC)c2)cc1	none (no result: Wnt act)
O=C(NN=Cc1ccc(N(CCCl)CCCl)cc1)c1cccnc1	EBV LMP1 NFkB 47
Cc1ccc(N2C(=O)NC(=O)/C(=C\C=C\c3ccco3)C2=O)cc1	TRPM1 prom inh 102
C[C@H]1[C@@H](OS(=O)(=O)O)C[C@@H]2C[C@H]([C@@H](O)c3cc(=O)[nH]c(=O)[nH]3)NC3=NC[C@H]1N32	EBV LMP1 NFkB 72, TRPM1 prom inh 74 (no result: Wnt act)
CCc1c(C)nc(N)nc1N1N=C1SCC#N	C2C12 statin inconclusive (no result: Wnt act)
Cc1cc([N+](=O)[O-])c2ccccc2[n+]1[O-]	EBV LMP1 NFkB 90, TRPM1 prom inh 78 (no result: MITF TRPM1 HTS, esBAF inh, C2C12 statin, Wnt act)
CCOC(=O)c1cc2c(cn1)[nH]c1ccccc12	esBAF inh 50
COc1ccccc1OP(=O)(Nc1ccc(Br)cc1)Oc1ccccc1OC	none (no result: MITF TRPM1 HTS)
Cn1cc(/C=C2\C(=O)NC(=O)N(c3ccccc3)C2=O)c2ccccc21	none
CCOC(=O)c1ccccc1N	none
CN(C)c1ccc(/C=C/[N+](=O)[O-])cc1	none (no result: esBAF inh, C2C12 statin)
O=C1NC(=S)N(c2ccc(Cl)cc2)C(=O)/C1=C/N1CCN(C(=O)c2ccco2)CC1	C2C12 statin 77
COc1ccc(CCN(C)Cc2ccc(F)cc2F)cc1OC	Wnt act 34
O=C1NC(=S)N(c2ccc(F)cc2)C(=O)/C1=C\c1ccoc1	none (no result: Wnt act)
COc1ccc(-c2cc(-c3ccccc3)[n+](C)c(-c3ccccc3)c2)cc1	TRPM1 prom inh 66 (no result: esBAF inh, C2C12 statin)
COc1cc(/C=C/c2nc3ccccc3c(=O)n2-c2ccc(O)cc2)ccc1O	C2C12 statin 117
Cc1cccc(N2C(=O)NC(=O)/C(=C\C=C\c3ccco3)C2=O)c1	TRPM1 prom inh 98 (no result: esBAF inh, C2C12 statin)
O=C(Cc1ccccc1)N1C[C@H]2[C@@H](c3ccccc31)[C@H](CO)N2Cc1ccccc1	none (no result: MITF TRPM1 HTS, EBV LMP1 NFkB, TRPM1 prom inh, Wnt act)
Cc1ccc(S(=O)(=O)N2Cc3ccccc3-n3nncc3C2)cc1	none
O=c1c2ccccc2nc(N2CCCC2)n1-c1ccccc1	none (no result: MITF TRPM1 HTS, TRPM1 prom inh)
CC(=O)OC1CC2OC3C=C(C)CCC3(C)C1(C)C21CO1 (stereo not given)	C2C12 statin 210 (no result: MITF TRPM1 HTS, EBV LMP1 NFkB, TRPM1 prom inh)
CN1CCN(c2ccc([N+](=O)[O-])c3no[n+]([O-])c23)CC1	EBV LMP1 NFkB 76, TRPM1 prom inh 86
